Hit rate of the full screen: of about 5,500 compounds, about 2,000 (36%) were called active. About 18% were inconclusive and are not listed. Rule as the data show it: active = normalized growth mostly below about 0.91 (no sharp cut-off); inconclusive = no clear call, values can overlap the other calls; inactive = mostly above about 0.92. The list shows a part of the results.
Assay: chemical genetic growth profiling, strain panel (AID 1159580);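 also: tested at 20 µM; growth read once vehicle control cultures reached saturation at 30 °C; 1 = growth at the plate median or of vehicle wells; lower values mean less growth of the strain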
Conditions: S. cerevisiae deletion strains, growth OD

Measured: normalized growth

CN(C)CCc1c[nH]c2ccc(Cn3cncn3)cc12
inactive: locus YHR030C, strain SLT2, active compounds read low 0.92 | locus YHR079C, strain IRE1, active compounds read low 0.928 | locus YJL095W, strain BCK1, active compounds read low 0.961 | locus YJR066W, strain TOR1, active compounds read low 0.914 | locus YLR113W, strain HOG1, active compounds read low 0.918 | locus YNL183C, strain NPR1, active compounds read low 0.926 | locus YOR231W, strain MKK1, active compounds read low 0.928 | locus YPL256C, strain CLN2, active compounds read low 0.936

CC(N)=NCCC[C@H](N)C(=O)O
inactive: locus YAL040C, strain CLN3, active compounds read low 1 | locus YCL061C, strain MRC1 (second series), active compounds read low 1.01 | locus YDR363W, strain ESC2, active compounds read low 1.01 | locus YER002W, strain NOP16, active compounds read low 0.997 | locus YMR263W, strain SAP30, active compounds read low 1.02 | locus YMR307W, strain GAS1, active compounds read low 1.01 | locus YNL175C, strain NOP13, active compounds read low 1.01 | locus YNL197C, strain WHI3, active compounds read low 0.999 | locus YNL224C, strain SQS1, active compounds read low 1 | locus YOR083W, strain WHI5 (second series), active compounds read low 1.02 | locus YPL241C, strain CIN2, active compounds read low 1.01
